In the assay the test system is Plasmodium berghei ANKA liver stage in HepG2-A16-CD81. Description: % inhibition of liver stage parasite viability (luciferase); higher = more inhibition. As to conditions: 5 µM; 48 h. As to the method:
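Single-concentration screen of the MMV Pandemic Response Box. P. falciparum NF54 asexual blood stages: pLDH assay, 72 h at 37 °C, 2 and 20 µM, n=2. Stage IV/V gametocytes (NF54): luciferase reporter (NF54-Pfs16-GFP-Luc, 48 h), ATP bioluminescence (24 h) and PrestoBlue (48 h) at 1 and 5 µM, n=1. P. berghei liver stage (luciferase in HepG2-A16-CD81, 48 h post infection) at 5 µM, n=4. All normalised to DMSO and kill controls as % inhibition.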
With `Fc1ccc(-n2cc(Cn3c(-c4cccc(F)c4)nc4ccccc43)nn2)cc1`, the “% inhibition of liver stage parasite viability” value (shortened to “% inhibition”) was found to be 6.9%.
Take `NC(=O)c1cnccn1`: the “% inhibition” value is 14.3%.
To `O=C(/C(=C/c1ccc(Cl)cc1Cl)n1ccnc1)c1ccc(Cl)cc1` belongs 26.7%.
As for `O=S(=O)(NCB(O)O)c1cc2c(Cl)ccc(Cl)c2s1`, the “% inhibition” value was -37.4%.
For the compound `Nc1nc(N)c2c(Sc3ccccc3)cccc2n1`, the “% inhibition” value worked out at 48.9%.
As to `O=C(O)c1ccc(-n2nc(-c3ccccc3O)nc2-c2ccccc2O)cc1`, the “% inhibition” value is 18.6%.
Consider `CC(=N)N1CC[C@H](SC2=C(C(=O)O)N3C(=O)[C@@H]([C@@H](C)O)[C@H]3C2)C1`, for which the “% inhibition” value was determined as 5.53%.
In the case of `C[C@H](c1cccc2ccccc12)N(C)Cc1ccccc1`, the “% inhibition” value stood at 19.1%.
To `c1cc(CN2CCCNCCNCCCNCC2)ccc1CN1CCCNCCNCCCNCC1` belongs 1.46%; to `O=C(CC1Sc2ncnn2C1=O)Nc1ccc(Br)cc1` (stereo not given), 20.8%; to `O=c1nc(N2CCN(CC3CCCCC3)CC2)sc2c([N+](=O)[O-])cc(C(F)(F)F)cc12`, 33.1%.
Regarding `CC(C)(C)c1ccc(C(=O)NC(=O)N2CCCc3ccccc32)cc1`, the “% inhibition” value came out at 15.6%.
To `CCc1cc(Cc2cnc(N)nc2N)cc2c1N(C)CCC2C` (stereo not given) belongs 7.3%; to `COc1cc(C(C(=O)NC2CCCCC2)N(C(=O)Cc2c[nH]c3ccccc23)c2ccc(C(C)C)cc2)cc(OC)c1OC` (stereo not given), 18.7%; to `O=C(Nc1cccc(C2=NCCN2)c1)c1ccc(-c2ccc(C(=O)Nc3cccc(C4=NCCN4)c3)cc2)cc1`, 15.4%.
`CCC[C@@H]1C[C@@H](C(=O)N[C@@H]([C@H]2O[C@H](SC)[C@H](O)[C@@H](O)[C@H]2O)[C@H](C)Cl)N(C)C1`: the “% inhibition” value was found to be 92.2%.
On to `CSC[C@H]1CN(Cc2c[nH]c3c(N)ncnc23)C[C@@H]1O`, for which the “% inhibition” value stood at 40.2%.
As for `COc1c(NC(=O)[C@H]2CC[C@@H](COc3ccc([N+](=O)[O-])cc3)CC2)c(F)cc2c(=O)c(C(=O)O)cn(C3CC3)c12`, the figure is 46.8%.
Consider `O=C(Nc1ccc(Cl)c(C(F)(F)F)c1)C(CCCl)C(=O)Nc1ccc(Cl)c(C(F)(F)F)c1`, for which the “% inhibition” value came to 11.8%.
Consider `NC(=O)C(c1ccccc1)(c1ccccc1)[C@H]1CCCN(CCc2ccc3c(c2)CCO3)C1`, for which the “% inhibition” value was found to be 48.5%.
For `CCN(CC)CCn1c(=N)n(CC(O)COc2ccc(Cl)cc2Cl)c2ccccc21` (stereo not given), the “% inhibition” value came to 42.1%.
Regarding `CC(C)(C)c1ccc(C(Cn2cccc(C(F)(F)F)c2=O)NC2Cc3ccccc3C2)cc1` (stereo not given), the “% inhibition” value came to 2.01%.
As to `CCCC1(C2CC2)c2cc(Cl)ccc2NC(=O)N1C` (stereo not given), the “% inhibition” value is -13.9%.
As for `C[Si]1(C)CCN(Cc2cc(-c3ccc(Cl)cc3)n(-c3ccc(Cl)cc3)n2)CC1`, the figure is 33.3%; as for `CCOC(=O)/C=C/[C@H](C[C@@H]1CCNC1=O)NC(=O)[C@@H](CC(=O)[C@@H](NC(=O)c1cc(C)on1)C(C)C)Cc1ccc(F)cc1`, -3.33%; as for `O=C(NCc1ccc(F)cc1)c1c(O)c2ncccc2[nH]c1=O`, 14%.
Regarding `CC(=O)Oc1ccccc1C(=O)Nc1ncc([N+](=O)[O-])s1`, the “% inhibition” value is 65.9%.
As for `CN(C)[C@@H]1C(=O)C(C(N)=O)=C(O)[C@@]2(O)C(=O)C3=C(O)c4c(O)c(NC(=O)CN5CCCC5)cc(F)c4C[C@H]3C[C@@H]12`, the figure is -4.53%; as for `OCCC#Cc1nc(-c2ccc(F)cc2)c(-c2ccncc2)n1CCCc1ccccc1`, 36.6%; as for `Cn1cc(NC(=O)c2cc(NC(=O)c3ccc(/C=C/c4cnc5ccccc5c4)cc3)cn2C)cc1C(=O)NCCN1CCOCC1`, 85.8%.
On to `COc1ccc(C2CNC(=O)C2)cc1OC1CCCC1` (stereo not given), for which the “% inhibition” value was determined as 29.1%.
For the compound `Cn1cncc1[C@@](N)(c1ccc(Cl)cc1)c1ccc2c(c1)c(-c1cccc(Cl)c1)cc(=O)n2C`, the “% inhibition” value came to 60.7%.
For the compound `OC[C@@H]1CC[C@H](n2cnc3c(O)ncnc32)O1`, the “% inhibition” value came to 18.8%.
For `Cc1cc(C)n2nc(C(=O)NS(=O)(=O)c3c(C)cccc3OC(F)(F)F)nc2n1`, the “% inhibition” value is 37%.
As for `CCOc1noc2cc(OCCC3CCN(c4ccc(C)nn4)CC3)ccc12`, the figure is 27.3%; as for `O=C(O)c1ccc(-c2ccc(O[C@H]3O[C@H](CO)[C@@H](O)[C@H](O)[C@@H]3O)cc2)cc1`, 29.4%; as for `CS(=O)(=O)c1ccc(Oc2ccc(Cl)cc2)cc1`, 9.76%.
`Cc1ncc([N+](=O)[O-])n1CC(O)CN1CCOCC1` (stereo not given): the “% inhibition” value is 25.3%.
Take `Cn1c2ccccc2c(=O)c2c(O)cccc21`: the “% inhibition” value stood at 29.3%.
Consider `O=[N+]([O-])c1cn(Cc2nc(O)nc(O)c2Br)cn1`, for which the “% inhibition” value was determined as 19.1%.

(Values after the supplement of paper PMC7801607.)
